Compound activity as filed in PubChem BioAssay.
CRFBP-R2 block: antagonists of CRF-BP/CRF-R2 complex, primary screen, cell-based, HEK293, calcium dye fluorescence, uHTS | CRF-induced calcium fluorescence | inhibition, % at 11.8 µM | hit rate 0.59% among 350,000 | AID 588475, 2011;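 active = inhibition of the ligand-induced calcium signal above about 50% at the single tested concentration, limit read from the data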
MLLE-PAM2 inh: inhibitors of PABP1 MLLE–PAM2 peptide binding, primary screen, biochemical, fluorescence polarization, FITC-PAM2, GST-MLLE; Polyadenylate-binding protein 1 (Homo sapiens), P11940; hit rate 0.36% among 360,000; AID 588489, 2011; inhibition, % at 20 µM; in the data active = inhibition above about 35%, passing the limit was not always enough;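 also: plate controls were DMSO wells with GST-MLLE for no effect and wells lacking GST-MLLE protein for full effect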
Target sequence (P11940 whole entry, looked up): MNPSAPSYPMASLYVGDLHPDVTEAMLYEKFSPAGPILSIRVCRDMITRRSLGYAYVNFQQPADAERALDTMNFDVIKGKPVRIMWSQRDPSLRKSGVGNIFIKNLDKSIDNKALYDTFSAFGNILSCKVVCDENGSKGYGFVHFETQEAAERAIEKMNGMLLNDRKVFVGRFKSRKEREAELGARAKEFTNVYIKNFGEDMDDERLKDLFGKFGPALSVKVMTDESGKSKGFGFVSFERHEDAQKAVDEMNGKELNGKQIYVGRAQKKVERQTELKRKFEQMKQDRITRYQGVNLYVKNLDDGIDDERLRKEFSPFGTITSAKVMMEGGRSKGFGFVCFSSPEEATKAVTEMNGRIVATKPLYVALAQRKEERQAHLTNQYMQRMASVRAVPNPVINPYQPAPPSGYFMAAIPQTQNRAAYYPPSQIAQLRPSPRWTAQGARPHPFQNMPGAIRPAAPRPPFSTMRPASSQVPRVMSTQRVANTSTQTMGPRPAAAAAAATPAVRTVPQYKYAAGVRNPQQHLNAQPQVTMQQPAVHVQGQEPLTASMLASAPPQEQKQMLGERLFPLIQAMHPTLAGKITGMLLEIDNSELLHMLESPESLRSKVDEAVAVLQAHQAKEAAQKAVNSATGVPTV
PABP FP inh: PABP poly(A) RNA binding inhibitors, primary screen, biochemical, fluorescence polarization, uHTS; Polyadenylate-binding protein 1 (Homo sapiens), P11940; inhibition, % at 35 µM; hit rate 1% among 290,000; AID 2014, 2009;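 also: calls also rest on retests at 20 µM and on dose response follow-up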
eIF4H FP inh: human eIF4H binding inhibitors, primary screen, translation initiation inhibitor project, biochemical, uHTS, fluorescence polarization; eIF4H fluorescence polarization binding assay; inhibition, % at 35 µM; hit rate 0.94% among 290,000;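 also: calls also rest on retests at 20 µM and on dose response follow-up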
PHOSPHO1 block: PubChem AID 1565; Phosphoethanolamine/phosphocholine phosphatase (Homo sapiens), Q8TCT1; recombinant PHOSPHO1, absorbance phosphatase assay; inhibition, % at 13.3 µM; hit rate 1.1% among 290,000; in the data active = inhibition above about 60%
* hit, by the source's call; ? = inconclusive; · = no result given; + = active, no number. Rows were chosen to be rich in hits. Some 2.6% of all compounds tested hit in one or more screens of this group. Unless noted, no rule for the calls is given here.

SMILES	CRFBP-R2 block	MLLE-PAM2 inh	PABP FP inh	eIF4H FP inh	PHOSPHO1 block
COc1ccc(-c2cc(C(=O)N3CCN(c4ncccn4)CC3)c3ccccc3n2)c(OC)c1	-6.0	22.1	3.8	-10.7	-21.4
Cc1ccc(OCC(=O)Nc2ccc(CN3CCOCC3)cc2)cc1	2.4	3.1	-4.4	-10.3	61.0*
Cc1ccc(-c2ccc(/C=N/NC(=O)Cc3nnc(N)s3)o2)cc1Cl	-6.1	-96.2	10.0	45.9	14.9
CC1C(=O)C(C)C(c2cccs2)NC1c1cccs1 (stereo not drawn)	57.3*	-0.4	7.9	-1.7	-3.3
COc1ccc(OC)c(C2=C/C(=C/c3ccccn3)C(=O)O2)c1	-58.8	-41.5	1.6	90.7*	2.0
COc1ccc(O)c(C(=O)c2cc(SCC(=O)O)c3nc4sc5c(c4c(=O)n3c2)CCCC5)c1	20.4	-13.8	80.2*	80.6*	-4.9
Nc1cc2c(cc1O)CCCC2	-46.9	-14.2	5.2	6.4	-15.9
O=C(CN1CCCCCC1)N1c2ccccc2Sc2ccccc21	-10.8	-10.6	-5.8	-6.2	53.2
Cc1cc(C)nc(SCc2ccc(C(=O)N/N=C/c3ccncc3)cc2)n1	-15.9	4.9	-5.5	-8.1	0.6
CCN(CCO)Cc1csc2cccc(Br)c12	83.5*	-10.1	2.4	2.6	13.7
COc1cc(/C=C2\CCCc3c2nc2ccccc2c3C(=O)O)cc([N+](=O)[O-])c1O	5.0	20.2	48.9*	79.5*	-13.0
Cc1ccc(NC(=S)NNC(=O)CCn2cc(C)cn2)cc1	3.5	2.3	-3.1	-3.8	68.7*
CCc1c(C)sc(NC(=O)c2ccco2)c1C(=O)N1CCOCC1	-8.8	39.9*	-1.5	14.0	7.0
CCc1ccccc1NC(=O)c1cccc(NC(=O)/C=C/c2ccco2)c1	-3.1	2.1	-4.8	-1.7	-1.4
COc1ccc(S(=O)(=O)N(C)[C@H]2C[C@H]3c4cc(N5CCN(C)CC5)ccc4CCN3C(=O)[C@H]2[C@H](C)O)cc1	8.6	-4.4	·	·	·
CCOC(=O)C1=C(CSc2nc3c(cc2C#N)CN(C)CC3)OC(N)=C(C#N)C1c1ccc(F)cc1 (stereo not drawn)	-26.8	4.5	?	?	66.6*
CCOC(=O)C1=C(CSc2nc3c(cc2C#N)CN(C)CC3)OC(N)=C(C#N)C1c1ccccc1 (stereo not drawn)	-11.2	21.2	?	?	97.6*
CC1(C(=O)Nc2cccc(OC(F)(F)F)c2)Cc2c(-c3cccc(C(N)=O)c3)ccnc2O1 (stereo not drawn)	·	1.1	·	·	·
CSc1ccc(/C=C/c2cc(=O)c3ccccc3[nH]2)cc1	-35.1	7.1	57.6	130.9*	1.0
O=C(O)CC/C(=C\c1cccc(NC(=O)c2ccccc2Cl)c1)c1nc2ccccc2s1	7.5	-4.5	10.8*	57.9*	23.3
CCCCNC(=O)C1(C)CCCCN1C(=O)c1ccno1 (stereo not drawn)	·	4.4	·	·	·
COc1ccc(CCNC(=O)c2ccc(NC(=O)CC3SC(N4CCCCC4)=NC3=O)cc2)cc1 (stereo not drawn)	-1.4	1.6	·	·	·
CC(C)CC(=O)NC(=S)NNC(=O)c1ccc(NC(=O)C2CCCCC2)cc1	12.4	1.4	+	61.1*	-29.6
CCOc1ccc(S(=O)(=O)NN)cc1	1.0	-16.3	-6.0	-14.1	92.4*
CCN(CC(=O)Nc1ccccc1OC)C(=O)CCOc1ccc(C(C)(C)C)cc1	-3.1	6.0	·	·	·
SMILES	CRFBP-R2 block	MLLE-PAM2 inh	PABP FP inh	eIF4H FP inh	PHOSPHO1 block
COc1ccc(-c2ccnc3nc(-n4cccc4)nn23)cc1	16.3	-10.1	0.3	-8.8	18.1
Cc1cc(C)cc(NC(=O)Cn2nnc(C(=O)NCc3ccccc3Cl)c2N)c1	-4.4	1.7	0.4	-8.8	39.9
O=C(CCCN1C(=O)/C(=C/c2ccco2)SC1=S)Nc1cccc(C(=O)O)c1	-34.5	-2.1	95.6*	94.1*	5.5
Cc1cc(Br)cn2c(CC(C)(C)C)c(C3CCCCC3)nc12	·	-1.7	·	·	·
C[C@]12CC[C@H](O)CC1=CCC1C2CC[C@@]2(C)C1CC[C@@H]2NCc1ccccc1 (stereo partly drawn)	-35.1	3.6	·	·	·
O=S(=O)(NCC(c1cccnc1)N1CCN(Cc2ccccc2)CC1)c1cc(F)ccc1F (stereo not drawn)	5.9	5.0	-12.6	-4.0	70.6*
CC(C)c1nc(CNC(=O)c2cc(COc3c(F)cccc3F)on2)cs1	2.7	17.7	-6.2	-7.5	19.5
O=C(O)c1ccc(/C=N/NC(=O)c2ccc(CN3c4cccc5cccc(c45)S3(=O)=O)cc2)cc1	13.3	-7.7	17.9	58.7*	34.7
CCCCCC(=O)Nc1nc(C)c(-c2csc(Nc3ccc(Cl)cc3)n2)s1	2.7	0.4	1.3	-5.0	-143.4
CCCS(=O)(=O)N1CCCC(C(=O)NCCCN(CC)c2cccc(C)c2)C1 (stereo not drawn)	93.6*	-0.8	-2.5	-9.1	19.5
Clc1ccc(C2=Nn3c(nnc3-c3n[nH]c4c3CCC4)SC2)cc1	-1.2	-113.4	6.7	0.2	73.3*
